Experiment [1] can be described thus: NCI Yeast Anticancer Drug Screen. Data for the rad50 strain (AID 155).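 Note: 0% = growth of vehicle-only cultures of the same strain.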 The note with it: S. cerevisiae rad50 strain growth inhibition; at 50.0 µM; stronger effect = higher value. Put shortly:
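Relative growth inhibition (compound vs vehicle) was measured in yeast with a defined repair-gene alteration.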

Experiment [2] is described as follows: NCI Yeast Anticancer Drug Screen. Data for the mec2-1 strain (AID 157). The note with it: S. cerevisiae mec2-1 strain, at 50.0 µM, stronger effect = higher value. The method, boiled down:
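Growth inhibition is read against vehicle-treated controls after compound exposure of the mec2-1 yeast strain, which is defective in DNA damage repair or cell cycle control.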

The nature of experiment [3]: NCI Yeast Anticancer Drug Screen. Data for the sgs1 mgt1 strain (AID 161).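 Note: 0% = growth of cultures given vehicle only.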 The note with it: S. cerevisiae sgs1 mgt1 strain, at 50.0 µM, stronger effect = higher value. Put shortly: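 Growth of a repair-deficient yeast mutant was monitored after compound treatment and expressed as inhibition relative to vehicle-treated cultures.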
The nature of experiment [4]: NCI Yeast Anticancer Drug Screen. Data for the cln2 rad14 strain (AID 165).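 Note: 0% = growth equal to vehicle treated cultures.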 The note with it: S. cerevisiae cln2 rad14 strain, at 50.0 µM, stronger effect = higher value. The method, boiled down: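 Growth inhibition, relative to vehicle-treated controls, is the read-out. The test organism is a yeast strain with defined genetic alterations, cln2 rad14.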
Experiment [5] in a line: NCI Yeast Anticancer Drug Screen. Data for the bub3 strain (AID 167). The note with it: S. cerevisiae bub3 mutant strain, at 50.0 µM, stronger effect = higher value. Put shortly: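 Screening used yeast with an engineered genetic alteration affecting cell cycle control. Compound-exposed cultures were compared with vehicle cultures, and reduced growth was taken as inhibition.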
Experiment [6] is described as follows: NCI Yeast Anticancer Drug Screen. Data for the mlh1 rad18 strain (AID 175). The note with it: S. cerevisiae mlh1 rad18 strain growth inhibition; at 50.0 µM; stronger effect = higher value. The method, boiled down:
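Cells of a genetically altered yeast strain, deficient in DNA damage repair, were treated with compound. Their growth was then compared with that of vehicle-treated cultures to give inhibition.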

SMILES strings stand for the structures. This is part of a sample that, as a whole, favours compounds with a hit. Of some 79,000 tested, about 15% had one in any assay. Unmarked numbers belong to inactive results. Active and inactive are the calls of the source. Cut-off read from the data, not from the text of the source: active = growth inhibition above about 70%; inactive = the rest.

In the case of `c1ccc2c3c(ccc2c1)Oc1ccc2ccccc2c1C3`, the growth inhibition in experiment [1] was -8.55%; in experiment [2], -1.45%; in experiment [3], -7.2%; in experiment [4], -47.4%; in experiment [5] it was -7.35%; in experiment [6], 1%.
In the case of `CC1(C)CC(=O)NC1=O`, the growth inhibition in experiment [1] was 30.8%; in experiment [2], 2%; in experiment [3], 8.55%; in experiment [4], -0.2%; in experiment [5] it was -19%; in experiment [6], 9.3%.
As to `N=c1ccccn1CC(O)COc1ccccc1` (stereo unspecified), the growth inhibition was -11.2% in experiment [1]; -9.6% in experiment [2]; -1.6% in experiment [3]; 1.1% in experiment [4]; 4.2% in experiment [5]; -5.8% in experiment [6].
In the case of `CC(C)[Si](C#CC[Si](C(C)C)(C(C)C)C(C)C)(C(C)C)C(C)C`, the growth inhibition is -13.8% in experiment [1]; -6% in experiment [2]; -17.4% in experiment [3]; -17.6% in experiment [4]; -20.3% in experiment [5]; -9.35% in experiment [6].
Take `O=C(CCC(=O)OCCCl)OCCCl`: the growth inhibition in experiment [1] was -3.4%; in experiment [2], -18.9%; in experiment [3] it was -5.6%; in experiment [4] it was -7.75%; in experiment [5], 9.05%; in experiment [6], -7.45%.
Take `COC(=O)CCOc1ccccc1`: the growth inhibition in experiment [1] is 15.1%; in experiment [2], 5.1%; in experiment [3], 0.25%; in experiment [4], 11.9%; in experiment [5], -8.8%; in experiment [6] it was -18.8%.
As for `O=c1c2c(no[n+]2[O-])c2ccccc2n1-c1ccccc1`, the growth inhibition is 96.7% (active) in experiment [1]; 66% in experiment [2]; 92.4% (active) in experiment [3]; 86% (active) in experiment [4]; 97.2% (active) in experiment [5]; 96% (active) in experiment [6].
Take `Cc1ccc(NC(=O)N2CC2C)cc1NC(=O)N1CC1C` (stereo unspecified): the growth inhibition in experiment [1] is 2.4%; in experiment [2] it was 5.55%; in experiment [3], -7.05%; in experiment [4], 17.3%; in experiment [5], 6.9%; in experiment [6], -9.45%.
With `NC(C(=O)O)c1ccc(C(=O)O)cc1` (stereo unspecified), the growth inhibition in experiment [1] is 30.7%; in experiment [2], 15.6%; in experiment [3], -5.55%; in experiment [4] it was 18.8%; in experiment [5], -7.6%; in experiment [6] it was 20.5%.
For `CS(=O)(=O)OCC1NC(=O)C(COS(C)(=O)=O)NC1=O` (stereo unspecified), the growth inhibition in experiment [1] was -10.4%; in experiment [2], 2.8%; in experiment [3] it was -3.15%; in experiment [4] it was 2%; in experiment [5], -0.65%; in experiment [6], 3.7%.
`CC(C)(C)OC(=O)c1ccc(NCc2cc(O)ccc2O)cc1`: the growth inhibition in experiment [1] is 87.4% (active); in experiment [2], 89% (active); in experiment [3], 90.8% (active); in experiment [4], 90.3% (active); in experiment [5], 88.5% (active); in experiment [6], 87.1% (active).
In the case of `Cn1c(COc2ccc(/C=N\N3CCN(/N=C\c4ccc(OCc5c[n+]6ccccc6n5C)cc4)CC3)cc2)c[n+]2ccccc12`, the growth inhibition in experiment [1] is -15.8%; in experiment [2], 11.8%; in experiment [3], 29.6%; in experiment [4], 25.7%; in experiment [5] it was -5.95%; in experiment [6], 44%.
Turning to `CC1=CC(NCCC(=O)O)NC(=O)N1` (stereo unspecified), the growth inhibition is 4.25% in experiment [1]; -6.2% in experiment [2]; -18.1% in experiment [3]; -62.6% in experiment [4]; -1.75% in experiment [5]; -1.85% in experiment [6].
For `CC1=C(C(=O)Nc2ccccc2)C(c2ccccc2)C(C(=O)Nc2ccccc2)=C(C)N1`, the growth inhibition in experiment [1] was 4.2%; in experiment [2] it was 2.55%; in experiment [3], 14.5%; in experiment [4], 18.4%; in experiment [5] it was 0.55%; in experiment [6] it was 22.4%.
As to `COc1ccc(CCl)c(C)c1OC`, the growth inhibition in experiment [1] was 32.7%; in experiment [2], 5.75%; in experiment [3], 18.9%; in experiment [4], 2.75%; in experiment [5], 16.1%; in experiment [6], -10.7%.
For the compound `Cc1cc2c(C#N)c3ccccc3c(=O)n2c2ccccc12`, the growth inhibition was -0.95% in experiment [1]; 6.75% in experiment [2]; -1.25% in experiment [3]; -7.4% in experiment [4]; -13.7% in experiment [5]; 3.4% in experiment [6].
`CC(=O)c1cc(C)c(C)cc1C`: the growth inhibition in experiment [1] was -13.9%; in experiment [2] it was 7.6%; in experiment [3] it was -2.5%; in experiment [4] it was -12%; in experiment [5] it was 1.65%; in experiment [6], -12.5%.
With `Nc1c(Br)c(Br)cc2c1-c1ccc(Br)cc1C2`, the growth inhibition in experiment [1] was 8.2%; in experiment [2], 3.75%; in experiment [3] it was -2.65%; in experiment [4] it was 8.75%; in experiment [5], 7.9%; in experiment [6], -4.7%.
For the compound `N#Cc1ccccc1OCCCCCCCCCCOc1ccccc1C#N`, the growth inhibition was -2.8% in experiment [1]; -4.15% in experiment [2]; -19.6% in experiment [3]; 31.4% in experiment [4]; -1% in experiment [5]; 3.8% in experiment [6].
As to `O=c1cc(-c2ccccc2)nc(/C=C(\O)c2ccncc2)n1-c1ccccc1`, the growth inhibition was -4.25% in experiment [1]; -18.9% in experiment [2]; 0.4% in experiment [3]; 10.1% in experiment [4]; 15.5% in experiment [5]; -8.15% in experiment [6].
As for `Cc1c(Cl)cc(Cl)c(N)c1Cl`, the growth inhibition in experiment [1] was -4.4%; in experiment [2] it was -13.7%; in experiment [3] it was -18%; in experiment [4], -5.3%; in experiment [5], -16.1%; in experiment [6] it was -15.2%.

Values taken from PubChem BioAssay (NCI).
